According to PubChem BioAssay (NCI):
About 83,000 compounds went through this panel and 20% of them were active in at least one assay; those are over-represented in the sample as a whole.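 The endpoint reported here, percent growth, reads 100 for growth as untreated, 0 for no net growth and -100 for all cells dead.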 Active and inactive are the calls of the source. Rule for the calls: active = growth percent below 10; inactive = the rest.

Experiments:
Test in all cases: NCI-60 one-dose screen, 48 h (100 = growth as untreated, 0 = no growth, -100 = all killed)
Conditions in all cases: 10 µM unless noted
HCT-15 colon = tested on: HCT-15 colon
HT29 colon = tested on: HT29 colon
SNB-75 CNS = tested on: SNB-75 CNS
SNB-19 CNS = tested on: SNB-19 CNS
U251 CNS = tested on: U251 CNS
PC-3 prostate = tested on: PC-3 prostate
SK-MEL-5 melanoma = tested on: SK-MEL-5 melanoma
UACC-62 melanoma = tested on: UACC-62 melanoma
LOX IMVI melanoma = tested on: LOX IMVI melanoma
SK-MEL-28 melanoma = tested on: SK-MEL-28 melanoma

Measured: growth

O=P(O)(O)OCC1OC(n2cnc3c(NCc4ccco4)ncnc32)C(O)C1O (stereo not given)
active: HCT-15 colon 5.11% | SNB-75 CNS 8.93% | PC-3 prostate 9.01% | LOX IMVI melanoma -30.9%
inactive: HT29 colon 16.7% | SNB-19 CNS 31.9% | U251 CNS 38.3% | SK-MEL-5 melanoma 40.2% | UACC-62 melanoma 45.4% | SK-MEL-28 melanoma 87%

N=c1c(S(=O)(=O)c2ccccc2)cc2c(=O)n3ccccc3nc2n1CC1CCCO1 (stereo not given)
inactive: HCT-15 colon 119% | HT29 colon 120% | SNB-75 CNS 73.9% | SNB-19 CNS 103% | U251 CNS 108% | PC-3 prostate 95.3% | SK-MEL-5 melanoma 99.7% | UACC-62 melanoma 99.8% | LOX IMVI melanoma 98.7% | SK-MEL-28 melanoma 108%

Cc1nnc(-c2ccc3c(c2)nc(/C=C/c2ccccc2)n3C2CCCCC2)o1
inactive: HCT-15 colon 49.4% | HT29 colon 37.3% | SNB-75 CNS 103% | SNB-19 CNS 102% | U251 CNS 79.8% | PC-3 prostate 63.5% | SK-MEL-5 melanoma 70.8% | UACC-62 melanoma 61.8% | LOX IMVI melanoma 44.3% | SK-MEL-28 melanoma 72.4%

CN1C(=O)/C(=C2\SC(=Nc3ccccc3)N(Nc3ccccc3)C2=O)c2ccccc21
inactive: HCT-15 colon 105% | HT29 colon 119% | SNB-75 CNS 78.9% | SNB-19 CNS 95.9% | U251 CNS 100% | PC-3 prostate 86.6% | SK-MEL-5 melanoma 99.3% | UACC-62 melanoma 81.3% | LOX IMVI melanoma 93.5% | SK-MEL-28 melanoma 105%

Cn1cc(-c2nn3cc(-c4cccs4)nc3s2)c2cc(F)ccc21
active: HT29 colon 7.69%
inactive: HCT-15 colon 23.5% | SNB-75 CNS 11.9% | SNB-19 CNS 32.1% | U251 CNS 26% | PC-3 prostate 45.2% | SK-MEL-5 melanoma 29.3% | UACC-62 melanoma 33.1% | LOX IMVI melanoma 35.4% | SK-MEL-28 melanoma 49.7%

COc1ccc(/C=C2\CN(C(=O)C(Cl)Cl)C/C(=C\c3ccc(OC)cc3)C2=O)cc1
active: HCT-15 colon -14.4% | HT29 colon 5.9% | SNB-19 CNS -10.9% | U251 CNS -68.2% | PC-3 prostate -8.13% | SK-MEL-5 melanoma -41% | UACC-62 melanoma -66% | LOX IMVI melanoma -77.8% | SK-MEL-28 melanoma -12.5%
inactive: SNB-75 CNS 21%

O=C(Nc1ccccc1[N+](=O)[O-])c1ccc(Cl)c(Cl)c1
inactive: HCT-15 colon 91% | HT29 colon 98.7% | SNB-75 CNS 69.6% | SNB-19 CNS 101% | U251 CNS 86.1% | PC-3 prostate 80.3% | SK-MEL-5 melanoma 84.2% | UACC-62 melanoma 87.2% | LOX IMVI melanoma 85.9% | SK-MEL-28 melanoma 105%

Cc1c(Cl)cccc1C(=O)Nc1nc2c(s1)CN(C(=O)c1ccc(C(F)(F)F)cc1)CC2
inactive: HCT-15 colon 15% | SNB-19 CNS 34.6% | U251 CNS 17.7% | UACC-62 melanoma 37.6% | LOX IMVI melanoma 20.2% | SK-MEL-28 melanoma 59.1%
active: HT29 colon 1.63% | SNB-75 CNS 6.65% | PC-3 prostate 7.45% | SK-MEL-5 melanoma 8.01%

Cc1ccc(C(=O)c2ccc(CC(=O)NN3C(=O)c4ccccc4C3=O)n2C)cc1
inactive: HCT-15 colon 103% | HT29 colon 106% | SNB-75 CNS 62.9% | SNB-19 CNS 96.4% | U251 CNS 95.8% | PC-3 prostate 98.9% | SK-MEL-5 melanoma 99.8% | UACC-62 melanoma 94.2% | LOX IMVI melanoma 94.1% | SK-MEL-28 melanoma 103%

C[C@]1(O)CC(=O)[C@]2(O)C3=C(C=C[C@]2(O)C1)C(=O)c1c(O)cccc1C3=O
active: HCT-15 colon -45.5% | HT29 colon 3.93% | SK-MEL-5 melanoma -53.7% | LOX IMVI melanoma -51.5% | SK-MEL-28 melanoma -37.4%
inactive: SNB-75 CNS 20% | SNB-19 CNS 101% | U251 CNS 72.4% | PC-3 prostate 72.8% | UACC-62 melanoma 16.5%

COc1ccc(Cn2cc(C(=O)N=Nc3c(O)[nH]c4c(C)cccc34)nn2)cc1
inactive: HCT-15 colon 68% | HT29 colon 67.4% | SNB-75 CNS 27.3% | SNB-19 CNS 97.5% | U251 CNS 108% | PC-3 prostate 61.3% | SK-MEL-5 melanoma 93.8% | UACC-62 melanoma 74.1% | LOX IMVI melanoma 75.3% | SK-MEL-28 melanoma 94.9%

O=c1c2c3c(sc2n2c(-c4cc(-c5ccccc5)no4)nnc2n1Cc1ccccc1)CCCC3
inactive: HCT-15 colon 96.9% | HT29 colon 108% | SNB-75 CNS 76.2% | SNB-19 CNS 55.7% | U251 CNS 94.3% | PC-3 prostate 71.8% | SK-MEL-5 melanoma 105% | UACC-62 melanoma 80.7% | LOX IMVI melanoma 81% | SK-MEL-28 melanoma 127%

CN1CCN(c2ccc3nc4c(nc3c2C(F)(F)F)C(=O)c2ncccc2C4=O)CC1
active: HCT-15 colon -47.5% | HT29 colon -55.5% | SNB-75 CNS 5.3% | U251 CNS 0.911% | PC-3 prostate 8.01% | SK-MEL-5 melanoma -99.7% | UACC-62 melanoma -82.5% | LOX IMVI melanoma -50.1% | SK-MEL-28 melanoma 5.49%
inactive: SNB-19 CNS 17.9%

CCOc1cccc(/C=N/NC(=O)c2cccc(Nc3ccnc(C(F)(F)F)c3)c2)c1O
inactive: HCT-15 colon 28.8% | HT29 colon 53.2% | SNB-75 CNS 36.4% | SNB-19 CNS 35.1% | U251 CNS 37% | PC-3 prostate 59.1% | SK-MEL-5 melanoma 34.7% | LOX IMVI melanoma 11.8% | SK-MEL-28 melanoma 34.6%
active: UACC-62 melanoma 0.213%

O=C(Nc1ncc(Cc2cc(C(F)(F)F)ccc2Cl)s1)c1cccs1
inactive: HCT-15 colon 21.9% | HT29 colon 18.6% | SNB-75 CNS 72% | SNB-19 CNS 65% | U251 CNS 42.5% | PC-3 prostate 50.1% | SK-MEL-5 melanoma 37.7% | UACC-62 melanoma 46.1% | LOX IMVI melanoma 58.8% | SK-MEL-28 melanoma 67.5%

O=C1/C(=C/c2ccccn2)NC(=S)N1c1ccccc1Cl
inactive: HCT-15 colon 38.2% | HT29 colon 71.1% | SNB-75 CNS 82% | SNB-19 CNS 58.6% | U251 CNS 34.6% | PC-3 prostate 52.2% | SK-MEL-5 melanoma 57.9% | UACC-62 melanoma 66.7% | LOX IMVI melanoma 12.1% | SK-MEL-28 melanoma 74%

O=C(N/N=C\c1ccccc1S(=O)(=O)O)N/N=C/c1ccccc1S(=O)(=O)O
inactive: HCT-15 colon 104% | HT29 colon 105% | SNB-75 CNS 95.5% | SNB-19 CNS 99.8% | U251 CNS 99.9% | PC-3 prostate 96.3% | SK-MEL-5 melanoma 106% | UACC-62 melanoma 98.1% | LOX IMVI melanoma 102% | SK-MEL-28 melanoma 101%

CCNC(=O)Oc1ccc(/C(=C(/CC)Cc2ccccc2)c2ccc(OCCN3CCCC3)cc2)cc1
inactive: HCT-15 colon 73.1% | HT29 colon 98.6% | SNB-75 CNS 85.5% | SNB-19 CNS 93.4% | U251 CNS 91.7% | PC-3 prostate 75% | SK-MEL-5 melanoma 91.7% | UACC-62 melanoma 98.3% | LOX IMVI melanoma 91.4% | SK-MEL-28 melanoma 99%

COc1ccc(NC(=O)Nc2ccc(OCCCCCC(=O)NO)cc2)cc1
inactive: HCT-15 colon 117% | HT29 colon 88.8% | SNB-75 CNS 93.2% | SNB-19 CNS 102% | U251 CNS 101% | PC-3 prostate 97.8% | SK-MEL-5 melanoma 104% | UACC-62 melanoma 89.4% | LOX IMVI melanoma 96.4% | SK-MEL-28 melanoma 103%

Oc1c(CN2CCCC2)cc(CSCc2ccccc2)c2cccnc12
active: HCT-15 colon -39.3% | U251 CNS -1.52% | SK-MEL-5 melanoma -26.3% | UACC-62 melanoma -19.5% | LOX IMVI melanoma 2.24%
inactive: HT29 colon 91% | SNB-75 CNS 24.6% | SNB-19 CNS 23.9% | PC-3 prostate 20.8% | SK-MEL-28 melanoma 23.8%

COc1ccc(/C=C/C(c2cc(OC)c(OC)c(OC)c2)n2cncn2)cc1 (stereo not given)
active: HT29 colon 4.96%
inactive: HCT-15 colon 31.1% | SNB-75 CNS 51.3% | SNB-19 CNS 49% | U251 CNS 31.8% | PC-3 prostate 31.2% | SK-MEL-5 melanoma 33% | UACC-62 melanoma 33.8% | LOX IMVI melanoma 50% | SK-MEL-28 melanoma 62.6%

O=C(Cc1ccc(NC(=O)c2cccc(Cl)c2)cc1)NCc1ccccc1
active: HT29 colon 8.25% | SK-MEL-5 melanoma 7.53%
inactive: HCT-15 colon 27.1% | SNB-75 CNS 29.7% | SNB-19 CNS 47.5% | U251 CNS 33.3% | PC-3 prostate 48.8% | UACC-62 melanoma 37.2% | LOX IMVI melanoma 39.6% | SK-MEL-28 melanoma 58.9%

O=C1/C(=C/c2ccc(O)c(O)c2)COc2ccc(-c3ccccc3)cc21
inactive: HT29 colon 15% | SNB-75 CNS 21.1% | SNB-19 CNS 56.2% | U251 CNS 22.3% | PC-3 prostate 19.9% | SK-MEL-5 melanoma 23.2%
active: HCT-15 colon -31.2% | UACC-62 melanoma -13.6% | LOX IMVI melanoma 4.79% | SK-MEL-28 melanoma -11.5%

CN(CCCNC(=O)Cc1ccc2ccc3cccc4ccc1c2c34)CCCNc1cc(-c2ccc3ccccc3c2)nc2ccccc12
active: HCT-15 colon -69% | HT29 colon -80.8% | SNB-75 CNS -94.6% | SNB-19 CNS -82.8% | U251 CNS -49.3% | PC-3 prostate -87.5% | SK-MEL-5 melanoma -93.1% | UACC-62 melanoma -51.6% | LOX IMVI melanoma -54% | SK-MEL-28 melanoma -85.7%

C[C@H](C(=O)N(CCc1ccc(Cl)c(Cl)c1)Cc1cncs1)[C@@H]1CC[C@H](C[C@H](C)n2cc(CN3CCC(c4ccc(Cl)cc4)CC3)nn2)O1
inactive: HCT-15 colon 99.6% | HT29 colon 102% | SNB-75 CNS 97.6% | SNB-19 CNS 94.5% | U251 CNS 100% | PC-3 prostate 86.5% | SK-MEL-5 melanoma 101% | UACC-62 melanoma 90.3% | LOX IMVI melanoma 98.3% | SK-MEL-28 melanoma 102%

C=C(C)[C@@H]1CC[C@]2(C(=O)N3CCN(C)CC3)CC[C@]3(C)[C@H](CC[C@@H]4[C@@]5(C)CC[C@H](OC(=O)c6ccccc6C(=O)O)C(C)(C)[C@@H]5CC[C@]43C)[C@@H]12
inactive: HCT-15 colon 103% | HT29 colon 109% | SNB-75 CNS 85.1% | SNB-19 CNS 95.4% | U251 CNS 105% | PC-3 prostate 91% | SK-MEL-5 melanoma 99.5% | UACC-62 melanoma 101% | LOX IMVI melanoma 99.1% | SK-MEL-28 melanoma 105%
